Experimental data: PMC6919601, “Identification of Plasmodium dipeptidyl aminopeptidase allosteric inhibitors by high throughput screening” (PLoS ONE, 2019)
Hit rate of the full screen: of about 110,000 compounds, about 230 (0.21%) showed an effect of 50% or more. For the sample, strong results were picked, then their nearest neighbours and some compounds at random.

What follows are molecules tested against DPAP1 (Plasmodium falciparum, UniProt Q8IIJ9) (assay: primary screen, percent inhibition; read by cleavage of a fluorogenic dipeptide substrate; higher = more effect of the substance).
Design: species or system P. falciparum D10 trophozoite lysates; single well
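Also: 30 min substrate incubation versus DMSO and 10 µM JCP410 controls.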

Chain of DPAP1 (Q8IIJ9 whole entry, looked up): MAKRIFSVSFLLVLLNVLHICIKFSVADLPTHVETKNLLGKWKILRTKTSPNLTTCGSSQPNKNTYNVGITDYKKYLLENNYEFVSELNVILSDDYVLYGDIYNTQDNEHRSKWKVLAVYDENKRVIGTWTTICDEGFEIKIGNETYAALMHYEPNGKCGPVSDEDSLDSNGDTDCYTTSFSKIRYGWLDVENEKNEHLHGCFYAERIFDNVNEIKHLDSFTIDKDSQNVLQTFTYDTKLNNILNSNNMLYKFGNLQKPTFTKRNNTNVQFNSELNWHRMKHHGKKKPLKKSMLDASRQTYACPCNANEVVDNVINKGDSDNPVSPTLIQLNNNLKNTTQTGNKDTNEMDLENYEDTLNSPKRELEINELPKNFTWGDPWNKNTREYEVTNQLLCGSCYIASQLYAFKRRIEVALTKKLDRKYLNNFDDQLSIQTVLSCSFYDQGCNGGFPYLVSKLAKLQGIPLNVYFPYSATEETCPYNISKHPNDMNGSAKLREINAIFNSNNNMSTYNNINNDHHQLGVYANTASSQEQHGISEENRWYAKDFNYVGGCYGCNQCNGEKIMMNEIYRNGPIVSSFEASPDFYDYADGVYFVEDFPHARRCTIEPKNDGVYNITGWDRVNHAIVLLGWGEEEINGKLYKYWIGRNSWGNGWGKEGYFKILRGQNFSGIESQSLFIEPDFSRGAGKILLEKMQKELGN

| Structure (SMILES) | % Inhibition @ 10 uM |
| --- | --- |
| COc1ccccc1CNC(=O)Cn1nc(C)n2c(cc3c(OC)cccc32)c1=O | -3.47% |
| CC(C)CSc1nc(N)c2c3c(sc2n1)CCC3 | 81.4% |
| Cc1cc(C(F)(F)F)nn1CC(=O)Nc1sc2c(c1C#N)CCCCC2 | 2.76% |
| COc1ccc(CNC(=O)c2noc3c2COc2ccc(C)cc2-3)cc1 | -3.17% |
| COc1ccccc1/C=C/c1nn2c(C3COc4ccccc4O3)nnc2s1 (stereo not drawn) | 50.2% |
| O=c1c2c3c(sc2[nH]c(=S)n1-c1ccc(Cl)cc1)CCC3 | 62.5% |
| COc1ccccc1CNC(=O)c1noc2c1CSc1ccccc1-2 | 62.7% |
| Fc1ccccc1CSCc1nc2ccccc2[nH]1 | -4.6% |
| COc1ccccc1-n1cc(-c2ccccc2)nc1S | 58.6% |
| Cc1cc(Br)ccc1OCC(=O)O/N=C(\N)c1cccnc1 | -6.94% |
| Cc1c(CNC2CCCc3ccccc32)c(C(=O)O)c(C)n1Cc1ccc(F)cc1 (stereo not drawn) | -5.49% |
| Cc1cccc(Cc2c(C)nc3c(C(=O)NCCc4ccccc4)cnn3c2C)c1 | -16.3% |
| N#CC1=C2SCN(C3CCCCC3)CN2C(=O)CC1c1cccc2ccccc12 (stereo not drawn) | 53.8% |
| CC1=C(C#N)C(c2cccnc2)C2=C(O)CC(C)(C)CC2=N1 (stereo not drawn) | -4.03% |
| COc1ccccc1Oc1ccc(S(=O)(=O)Nc2cccc(C(C)=O)c2)cc1 | 67.2% |
| N#Cc1c(C(F)(F)F)cc(-c2cccs2)nc1SCC(=O)O | 9.42% |
| CCCCN(CC)C(=O)c1noc2c1COc1ccccc1-2 | -1.72% |
| N#Cc1c(C(F)(F)F)cc(-c2cccs2)nc1SCC(=O)Nc1ccccn1 | 2.44% |
| CCCOc1ccc(C(=O)CCNC(C(=O)O)C(C)C)cc1 (stereo not drawn) | 2.8% |
| COc1cc(C(=O)NCc2cn3cccc(C)c3n2)cc(OC)c1OC | 3.3% |
| Cc1ccc(Oc2cc(-n3nc(C)c(C(N)=O)c3N)ncn2)cc1 | -0.795% |
| N#CNC(=N)CSc1nc(-c2ccccc2)cc(C(F)(F)F)c1C#N | 0.0719% |
| Cc1ccc(-c2cc(C(=O)N3CCN(C(=O)c4ccco4)CC3)[nH]n2)c(C)c1 | 2.62% |
| O=C(CCC1CCCCC1)NC1(C(F)(F)F)NC(=O)N(Cc2ccccc2)C1=O (stereo not drawn) | -3.33% |
| Cc1nnc2c(NCc3ccco3)nc3ccc(C(=O)c4ccccc4)cc3n12 | -6.09% |
| CCOC(=O)N1CCC(NS(=O)(=O)c2c(C)nc3scc(C)n3c2=O)CC1 | -8.17% |

| Structure (SMILES) | % Inhibition @ 10 uM |
| --- | --- |
| COc1ccccc1NC(=O)c1cnc(Nc2nc3ccccc3o2)nc1C | -4.12% |
| Cc1ccc(CNc2nc3ccccc3c3nc(-c4ccncc4)nn23)cc1 | 0.981% |
| CC(C)C1Nc2c(C(=O)O)cccc2C2C=CCC21 (stereo not drawn) | -1.2% |
| Cc1ccc(/C=C(\C#N)C(N)=S)o1 | 79.5% |
| CCC(C)N(CCNC(=O)c1c2c(nc3ccccc13)C(=O)N(C1CCCCC1)C2)Cc1ccco1 (stereo not drawn) | 2.48% |
| c1ccc2c(c1)CCN(c1ncnc3c1nnn3Cc1cccc3ccccc13)C2 | -0.0678% |
| COc1ccc(/C=C/C(=O)N2c3ccccc3C(C)(c3ccccc3)CC2(C)C)cc1 (stereo not drawn) | 56.6% |
| CCOc1ccc(-c2cc(C)n3nc(C(=O)NCc4ccco4)cc3n2)cc1 | 0.221% |
| CCCCNC(=O)c1cn(C)c(=O)c2cc(OC)c(OC)cc12 | -5.67% |
| Cc1nc(O)nc(O)c1S(=O)(=O)N1CCN(CCOc2ccc(Cl)cc2)CC1 | -1.38% |
| COc1cccc(CN2CCN(Cc3ccc(OC)c(OC)c3OC)CC2)c1 | -6.74% |
| Sc1nnc2c(n1)[nH]c1ccccc12 | 38% |
| CSC1=C(C#N)C2(CCCC2)C(C#N)C(=O)N1 (stereo not drawn) | -0.239% |
| NC(=O)c1c(NC(=O)COc2ccccc2)sc2c1CCCCC2 | 1.88% |
| COC(=O)CSc1nc(C)c(C)c(C)c1C#N | 4.15% |
| C1CCN(CCCNC2C3CC4CC(C3)CC2C4)C1 (stereo not drawn) | -0.192% |
| Cc1ccc2nc(O)c3cc(C(=O)NCCc4ccsc4)sc3c2c1 | 1.72% |
| CCCCN(C)C(=O)C1c2ccccc2C(=O)N(CCOC)C1c1c[nH]c2ccccc12 (stereo not drawn) | 5.62% |
| Cc1ccc(O)c(/C=N/c2c(C)nn(C)c2C)c1 | 7.26% |
| N#Cc1sc2nc(-c3cccs3)cc(C(F)(F)F)c2c1N | -2.32% |
| NC(=O)c1c(NC(=O)C2CC2)sc2c1CCCCCC2 | 5.39% |
| CN(c1ccc(C(=O)Nc2ccc(F)cc2)cc1)S(=O)(=O)c1ccccc1 | -7.56% |
| Cn1c(=O)c2nc(-c3ccccc3)c(-c3ccccc3)nc2n(C)c1=O | 4.03% |
| CCNc1nc(-c2ccccc2)cs1 | 89.1% |
| CC1=CC2=NC(=O)/C(=C\c3ccc(OCc4ccccc4C)cc3)C(=N)N2O1 | 3.63% |
